According to the supplement of paper PMC12669032:
A number with no mark means an inactive call.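 How the source made its calls: active = AUC reduced over 20% with Padj below 0.05 in at least 2 of 3 replicates; inactive = otherwise.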

System: Escherichia coli IAI1
Assay: growth AUC relative to DMSO control (median of replicates) (fraction); higher = more growth (less inhibition), active = hit call of the paper
Conditions: 20 µM; 24 h
How it was run: (§1)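 Area under the growth curve was normalised to the plate median of solvent-only wells, or to row and column medians on the industrial chemical plate. Growth curves came from anaerobic gut bacterial monocultures in mGAM at 37 °C, seeded at OD600 0.05 with 20 µM compound (1% DMSO), and read at OD600 hourly for 24 h with the minimum OD set to 0. The value is the median of three biological replicates grown on separate days.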

Compound	growth AUC
COP(=S)(OC)Oc1ccc(S(N)(=O)=O)cc1	0.999
CCCCOC(=O)[C@@H](C)Oc1ccc(Oc2ccc(C#N)cc2F)cc1	0.966
CCC(C)(C)c1ccc(O)cc1	0.985
CCCCCCCCCc1ccc(O)cc1	1.01
CC(C)OC(=O)Nc1ccccc1	1.01
CCCCc1c(C)nc(NCC)nc1OS(=O)(=O)N(C)C	1.01
CCOP(=S)(OCC)Oc1cc(-c2ccccc2)on1	0.993
C=CC(N)=O	1
CC(C)C(C(=O)OC(C#N)c1cccc(Oc2ccccc2)c1)c1ccc(OC(F)F)cc1 (stereo not drawn)	0.979
Oc1ccccc1-c1ccccc1	1.05
FC(F)C(F)(F)OCC(Cn1cncn1)c1ccc(Cl)cc1Cl (stereo not drawn)	0.966
Nc1ccc(Cc2ccc(N)c(Cl)c2)cc1Cl	1.01
Nc1cccc(Cl)c1Cl	1.03
COC(=O)NS(=O)(=O)c1ccc(N)cc1	0.975
CC(C)=CC1C(C(=O)OCc2cccc(Oc3ccccc3)c2)C1(C)C (mixture of isomers)	0.974
COP(=S)(OC)SCC(=O)N(c1ccc(Cl)cc1)C(C)C	0.976
CC(=O)O.CC(=O)O.CC(=O)O.NC(N)=NCCCCCCCCNCCCCCCCCN=C(N)N	0.822
N#Cc1c(Cl)c(Cl)c(Cl)c(C#N)c1Cl	0.96
CCOP(=O)(NC(C)C)Oc1ccc(SC)c(C)c1 (stereo not drawn)	0.953
[CH3][Hg][Cl]	1.06

Compound	growth AUC
ClC1=C(Cl)C2(Cl)C3COCC3C1(Cl)C2(Cl)Cl (stereo not drawn)	1.03
c1cc2c3c(cccc3c1)CC2	1.01
CO/N=C(/C(=O)OC)c1ccccc1COc1ccccc1C	0.993
O=C(Nc1ccc(F)cc1F)c1cccnc1Oc1cccc(C(F)(F)F)c1	0.965
ClC1=C(Cl)[C@]2(Cl)[C@@H]3[C@@H]4C[C@@H]([C@H]5O[C@@H]45)[C@@H]3[C@@]1(Cl)C2(Cl)Cl	0.996
CC1(C)CCC(Cc2ccc(Cl)cc2)C1(O)Cn1cncn1 (stereo not drawn)	0.98
CC(C)(C)C(O)C(Cc1ccc(Cl)cc1Cl)n1cncn1 (mixture of isomers)	0.979
CC1(C)C(C=C(Cl)Cl)C1C(=O)OCc1cccc(Oc2ccccc2)c1 (mixture of isomers)	0.98
O=[N+]([O-])C(Br)(CO)CO	0.987
COc1cc(OC)nc(NC(=O)NS(=O)(=O)c2ncccc2C(=O)N(C)C)n1	0.972
COC(=O)c1ccccc1S(=O)(=O)NC(=O)Nc1nc(C)cc(C)n1	0.985
CCS(=O)(=O)c1nc2ccccn2c1S(=O)(=O)NC(=O)Nc1nc(OC)cc(OC)n1	1.01
COc1cc(OC)nc(NC(=O)NS(=O)(=O)c2cc(NC=O)ccc2C(=O)N(C)C)n1	1.01
O=C(Nc1ccccc1)Nc1cnns1	0.884
CCSCCSP(=S)(OC)OC	1
Clc1cc(Cl)c(Cl)cc1Cl	1.04
COP(=S)(OC)Oc1cc(Cl)c(Br)cc1Cl	0.965
CC(C)C1(C)N=C(c2ncccc2C(=O)O)NC1=O (stereo not drawn)	0.974
O=c1oc2ccccc2c(O)c1C1CCCc2ccccc21 (stereo not drawn)	1.04

System: Eubacterium rectale
Assay: as above
Conditions: 20 µM; 24 h
How it was run: as §1

Compound	growth AUC
COP(=S)(OC)Oc1ccc(S(N)(=O)=O)cc1	0.901
CCCCOC(=O)[C@@H](C)Oc1ccc(Oc2ccc(C#N)cc2F)cc1	1.11
CCC(C)(C)c1ccc(O)cc1	0.953
CCCCCCCCCc1ccc(O)cc1	0.968
CC(C)OC(=O)Nc1ccccc1	0.991
CCCCc1c(C)nc(NCC)nc1OS(=O)(=O)N(C)C	1.16
CCOP(=S)(OCC)Oc1cc(-c2ccccc2)on1	1.05
C=CC(N)=O	0.997
CC(C)C(C(=O)OC(C#N)c1cccc(Oc2ccccc2)c1)c1ccc(OC(F)F)cc1 (stereo not drawn)	0.848
Oc1ccccc1-c1ccccc1	0.984
FC(F)C(F)(F)OCC(Cn1cncn1)c1ccc(Cl)cc1Cl (stereo not drawn)	0.804
Nc1ccc(Cc2ccc(N)c(Cl)c2)cc1Cl	1.01
Nc1cccc(Cl)c1Cl	0.947
COC(=O)NS(=O)(=O)c1ccc(N)cc1	1.28
CC(C)=CC1C(C(=O)OCc2cccc(Oc3ccccc3)c2)C1(C)C (mixture of isomers)	1.06
COP(=S)(OC)SCC(=O)N(c1ccc(Cl)cc1)C(C)C	0.964
CC(=O)O.CC(=O)O.CC(=O)O.NC(N)=NCCCCCCCCNCCCCCCCCN=C(N)N	0.0201 (active)
N#Cc1c(Cl)c(Cl)c(Cl)c(C#N)c1Cl	0.714
CCOP(=O)(NC(C)C)Oc1ccc(SC)c(C)c1 (stereo not drawn)	1.04
[CH3][Hg][Cl]	0.872

Compound	growth AUC
ClC1=C(Cl)C2(Cl)C3COCC3C1(Cl)C2(Cl)Cl (stereo not drawn)	0.992
c1cc2c3c(cccc3c1)CC2	1.05
CO/N=C(/C(=O)OC)c1ccccc1COc1ccccc1C	0.939
O=C(Nc1ccc(F)cc1F)c1cccnc1Oc1cccc(C(F)(F)F)c1	1.06
ClC1=C(Cl)[C@]2(Cl)[C@@H]3[C@@H]4C[C@@H]([C@H]5O[C@@H]45)[C@@H]3[C@@]1(Cl)C2(Cl)Cl	0.999
CC1(C)CCC(Cc2ccc(Cl)cc2)C1(O)Cn1cncn1 (stereo not drawn)	0.8
CC(C)(C)C(O)C(Cc1ccc(Cl)cc1Cl)n1cncn1 (mixture of isomers)	0.845
CC1(C)C(C=C(Cl)Cl)C1C(=O)OCc1cccc(Oc2ccccc2)c1 (mixture of isomers)	0.911
O=[N+]([O-])C(Br)(CO)CO	0.949
COc1cc(OC)nc(NC(=O)NS(=O)(=O)c2ncccc2C(=O)N(C)C)n1	0.999
COC(=O)c1ccccc1S(=O)(=O)NC(=O)Nc1nc(C)cc(C)n1	1.07
CCS(=O)(=O)c1nc2ccccn2c1S(=O)(=O)NC(=O)Nc1nc(OC)cc(OC)n1	0.999
COc1cc(OC)nc(NC(=O)NS(=O)(=O)c2cc(NC=O)ccc2C(=O)N(C)C)n1	0.998
O=C(Nc1ccccc1)Nc1cnns1	1
CCSCCSP(=S)(OC)OC	0.899
Clc1cc(Cl)c(Cl)cc1Cl	0.986
COP(=S)(OC)Oc1cc(Cl)c(Br)cc1Cl	1.03
CC(C)C1(C)N=C(c2ncccc2C(=O)O)NC1=O (stereo not drawn)	1.01
O=c1oc2ccccc2c(O)c1C1CCCc2ccccc21 (stereo not drawn)	1.08
